SMN2 splice enh = increases expression of the SMN2 splice variant | HEK293 SMN2-luciferase splicing reporter, luminescence, 30-36 h | Potency, µM (highest dose often 46.1 µM), for the others: top-dose activity change, positive = activation, hits mostly activators | 210,000 compounds, 2.8% hits | AID 1458; note: % of control where 0% means no effect; nearly all actives have a fitted effect of over 55% in size
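HEK293 cells carry an SMN2 […]–luciferase reporter in which exon 7 inclusion puts luciferase in frame. Cells were plated 10-12 h before compound addition, then incubated 30-36 h at 37C. ONE-Glo luminescence was read; sodium butyrate at 4.5 mM final served as control.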
ELG1 genotoxic = genotoxicity induction in ELG1-luciferase HEK293T cells; 330,000 compounds, 1.3% hits; Potency, µM (top dose mostly 46 µM), for the others: at the top dose activity change, positive = activation, actives largely listed as activators; HEK293T ELG1-luciferase reporter, luminescence, 16 h; note: % of control where 0% means no effect; nearly all actives have a fitted effect of over 60% in size
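Screening used a luciferase reporter fused to human ELG1 in HEK293T cells. Luminescence was read on a CCD plate imager after 16 hr exposure and 30 min ONE-Glo incubation.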
NPC1 promoter act = activators of NPC1 promoter. Huh7 NPC1 promoter luciferase reporter, 24 h. Potency, µM (top dose mostly 9.22 µM), for the others: at the highest dose activation, most hits filed as activators. 320,000 compounds, 2.4% hits. AID 485313; note: % of control where 0% means no effect; nearly all actives have a fitted effect of over 60% in size
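Huh7 reporter cells (NPC1 promoter driving luciferase) are dosed with compound for 24 h at 37 °C, 5% CO2; luciferase detection reagent is then added and luminescence measured after 10 min at ambient temperature.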
KinaseGlo FLuc = Kinase-Glo luciferase inhibition (counter-screen). Kinase-Glo luciferase, ATP luminescence, 8 min. Potency, µM (series often up to 38.3 µM), for the others: top-dose activity change, negative = inhibition, most hits filed as inhibitors. 200,000 compounds, 0.28% hits; note: % is set by controls: 0 for no effect and ±100 for the full control effect; nearly all actives have a fitted effect of over 60% in size
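Compound is pinned into ATP-containing buffer (10 uM ATP, imidazole pH 7.2, 7 mM MgCl2). Kinase-Glo luciferase reagent is then added. Light output is recorded following an 8-min room-temperature incubation.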
FLuc modulator = firefly luciferase modulation, counter-screen for miR-21 project; P08659; 360,000 compounds, 6.9% hits; AID 588342; purified FLuc, Km substrates, luminescence inhibition; Potency, µM (titrated, usually from 57.5 µM), inactives show at the top dose activity change, negative = inhibition, usual class: inhibitors;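 note: plate controls were vehicle for no effect and reference inhibitor for full effect; nearly all actives have a fitted effect of over 55% in size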
Target sequence (P08659 whole entry, looked up): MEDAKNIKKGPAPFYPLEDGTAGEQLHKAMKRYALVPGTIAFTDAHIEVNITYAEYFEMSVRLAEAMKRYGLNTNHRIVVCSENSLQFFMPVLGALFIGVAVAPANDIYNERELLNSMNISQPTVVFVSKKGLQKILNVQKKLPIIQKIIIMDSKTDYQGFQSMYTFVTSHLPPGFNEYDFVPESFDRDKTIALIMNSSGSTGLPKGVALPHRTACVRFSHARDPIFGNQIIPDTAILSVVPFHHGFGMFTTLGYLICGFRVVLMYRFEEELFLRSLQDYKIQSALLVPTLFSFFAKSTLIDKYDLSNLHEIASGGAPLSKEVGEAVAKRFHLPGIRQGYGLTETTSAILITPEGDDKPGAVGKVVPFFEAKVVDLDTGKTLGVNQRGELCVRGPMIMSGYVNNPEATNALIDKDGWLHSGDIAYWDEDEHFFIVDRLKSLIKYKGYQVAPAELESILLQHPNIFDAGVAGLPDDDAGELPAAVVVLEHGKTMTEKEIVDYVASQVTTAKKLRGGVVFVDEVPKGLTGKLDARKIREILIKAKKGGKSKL
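Purified P. pyralis luciferase (10nM final) with 10uM D-luciferin and 10uM ATP (Km levels) in 50mM Tris acetate pH 7.5, 10mM Mg acetate, 0.01% Tween-20, 0.05% BSA; qHTS 6-point titration, ~60 µM downward; luminescence read.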
Rab9 prom act = activates the Rab9 promoter; AID 485297; Huh7 Rab9 promoter-luciferase reporter, luminescence, 24 h; Potency, µM (titrated, usually from 9.22 µM), without a hit: top-dose activation, negative = inhibition, actives largely listed as activators; 320,000 compounds, 2.8% hits; note: % of control where 0% means no effect; nearly all actives have a fitted effect of over 60% in size
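Measured in stably transfected Huh7 cells bearing a Rab9 promoter–luciferase construct: 24 h compound treatment at 37 °C, followed by luminescence detection.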
Starred values were filed as active, the others as inactive; [ ] = dose if it differs, or a comment. Rows were chosen to be rich in hits. Some 7.3% of all compounds tested hit in one or more screens of this group. Calls come from the whole dose curve; as a rule, active = well fitted curve in the direction sought with a large enough effect; inconclusive = small, poorly fitted or top-dose-only effect, or another doubt; inactive = no such curve, though single readings can be large; an effect the other way counts as inactive or inconclusive. Potency is the fitted concentration of half-maximal effect.

Screening Cc1csc2nc(CCNS(=O)(=O)c3ccc(F)cc3)cn12 returned FLuc modulator -2%.
For CCCCC[C@]12Cc3ccccc3C(O1)c1c(cc(C)oc1=O)O2 the results were NPC1 promoter act -4%[1.84 µM], FLuc modulator 5%[11.5 µM] and Rab9 prom act -3%[1.84 µM].
Cn1nnnc1SCC(=O)Nc1nc2c(s1)CCCC2 was read as ELG1 genotoxic 8.2µM*, NPC1 promoter act inconclusive, KinaseGlo FLuc -2%, FLuc modulator 12µM* and Rab9 prom act 3.2µM*.
Screening COc1ccc(-n2c(=O)c(CCc3ccccc3)nc3cnc(N(C)C)nc32)cc1 returned SMN2 splice enh 4% and KinaseGlo FLuc -2%.
C/C(=N\NC(=O)c1ccccc1OCCOc1ccccc1)c1ccccc1F was read as ELG1 genotoxic -10%, NPC1 promoter act -3%, FLuc modulator inconclusive and Rab9 prom act 2%.
COc1ccc(C(=O)n2c(SC)nc3cc4c(cc32)OCCO4)cc1 was read as SMN2 splice enh 9%, ELG1 genotoxic inconclusive, NPC1 promoter act 17%, KinaseGlo FLuc -1%, FLuc modulator 19µM* and Rab9 prom act 29%.
`CC(C)/C=N/Nc1nc(-c2ccc(Br)cc2)cs1` gave SMN2 splice enh 5%, ELG1 genotoxic inconclusive, NPC1 promoter act inconclusive, KinaseGlo FLuc 1%, FLuc modulator 7.6µM* and Rab9 prom act inconclusive.
`Cc1cc(NC(=O)NC(=O)c2cccc(OC(F)(F)C(F)F)c2)n[nH]1` gave SMN2 splice enh 5.6µM*, ELG1 genotoxic inconclusive, NPC1 promoter act 2.5µM*, KinaseGlo FLuc 0%, FLuc modulator -16% and Rab9 prom act 2.2µM*.
`C[N+](C)(C)c1ncnc2c1ncn2[C@@H]1C[C@H](O)[C@@H](CO)O1` gave SMN2 splice enh -11%[9.22 µM] and KinaseGlo FLuc -3%[7.66 µM].
`O=C(O)CCSCc1ccc(I)cc1` gave SMN2 splice enh 6%[9.22 µM] and KinaseGlo FLuc -3%[7.66 µM].
Screening CSc1nc(-c2ccc(Cl)cc2)nn1S(=O)(=O)c1ccccc1 returned SMN2 splice enh 13µM*, ELG1 genotoxic 18%, NPC1 promoter act inconclusive, KinaseGlo FLuc 1%, FLuc modulator 13µM* and Rab9 prom act inconclusive.
For CC(=O)Nc1cccc(OCC(=O)Nc2sccc2C(N)=O)c1 the results were ELG1 genotoxic inconclusive, NPC1 promoter act 2.5µM*, FLuc modulator 8.5µM* and Rab9 prom act 1.1µM*.
For C[C@@]12CC[C@@H]3[C@H](CCC4=CC(=O)CC[C@]43C)[C@@H]1CC[C@@H]2C(=O)Cn1cnc2c(=S)nc[nH]c21 the results were SMN2 splice enh -27%[9.22 µM] and KinaseGlo FLuc -3%[7.66 µM].
`COc1ccc(-c2ccc(NS(=O)(=O)c3ccc(OC)c(OC)c3)cc2)nn1` gave FLuc modulator 5%.
Screening O=C1NC(=O)c2cc([N+](=O)[O-])ccc21 returned SMN2 splice enh -7%.
Screening O=C(CSCc1cc(=O)[nH][nH]1)Nc1ccc(F)cc1 returned ELG1 genotoxic 1%, NPC1 promoter act -2%, FLuc modulator -5% and Rab9 prom act -5%.
`COc1ccc(-c2ccc3c(N)c(C(=O)Nc4cccc(C)c4)sc3n2)cc1` gave SMN2 splice enh 1.8µM* and FLuc modulator 1%.
Cc1ccccc1NC(=O)c1sc2nc3n(c(=O)c2c1C)N=C(c1ccccc1)CS3 was read as FLuc modulator -3%.
Cc1cc(=O)n2c(C(=O)Nc3ccc(Br)cc3)c(C(=O)Nc3ccccc3)sc2n1 was read as SMN2 splice enh 9% and FLuc modulator 3%.
For COc1cc(/C=C2/SC(=S)N(CCC(=O)Nc3ccc(C(=O)O)cc3)C2=O)cc(OC)c1OC the results were ELG1 genotoxic -4%, NPC1 promoter act -2%, FLuc modulator 0% and Rab9 prom act -2%.

Screens: PubChem BioAssay, National Center for Advancing Translational Sciences (NCATS)
